Screening results as filed in PubChem.
This is one part of a sample in which hits are shown more often than they occur.
IL-1B inflam inh: blocks inflammasome-driven IL-1 beta release | THP-1 LPS/ATP IL-1B secretion, AlphaLISA, 16 h; stronger effect = lower value | activity change, % at 57.5 µM | 4.7% of 360,000 active | AID 743279; in the data active = activity change below about -50%; inconclusive = mostly about -30% to -49%
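THP-1 cells pretreated 1 hr with compounds (up to 57.5 uM final), then stimulated with LPS (250 ng/mL final) plus ATP (1.25 mM final); secreted IL-1B measured by AlphaLISA after 16 hr, decreased signal indicating inhibition.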
HT1080 IDH1KD tx: toxicity to HT-1080 IDH1 knockdown cells (counter line). HT-1080 IDH1 knockdown viability, ATP luminescence, 48 h. Potency, µM (doses to about 46.1 µM), for the others: top-dose activity, negative = toxicity, usual class: cytotoxic. 2% of 360,000 active;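 also: potency is read from the fitted curve at half-maximal effect; 0% = DMSO wells and -100% = cell-free medium wells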
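% activity derives from luminescence (CellTiter-Glo), normalised to DMSO and no-cell wells. HT-1080-IDH1KD cells, 750/well, had 48 h compound exposure at 37 °C.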
TDP1 cell CPT: DT40-hTDP1 cell growth loss with CPT; chicken DT40 Tdp1-/-;hTDP1 cells + 20 nM CPT, ATP luminescence, 48 h; Potency, µM (doses to about 46.2 µM), without a hit: at the top dose activity change, negative = growth inhibition, most hits filed as inhibitors; 12% of 420,000 active; also: potency is read from the fitted curve at half-maximal effect; nearly all actives have a fitted effect of over 55% in size
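Chicken DT40 Tdp1-/- cells complemented with human TDP1, 400 cells/well, exposed to compounds plus 20 nM camptothecin for at least 48 h at 37 C; viability read as ATP content by CellTiter-Glo luminescence.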
12-LOX inh: ALOX12 (human) lipoxygenase inhibition | P18054 | purified 12hLO, xylenol orange hydroperoxide absorbance | Potency, µM (titrated, usually from 108 µM), for the others: top-dose activity change, negative = inhibition, usual class: inhibitors | 1.1% of 580,000 active; also: potency is read from the fitted curve at half-maximal effect
Target sequence (P18054 whole entry, looked up): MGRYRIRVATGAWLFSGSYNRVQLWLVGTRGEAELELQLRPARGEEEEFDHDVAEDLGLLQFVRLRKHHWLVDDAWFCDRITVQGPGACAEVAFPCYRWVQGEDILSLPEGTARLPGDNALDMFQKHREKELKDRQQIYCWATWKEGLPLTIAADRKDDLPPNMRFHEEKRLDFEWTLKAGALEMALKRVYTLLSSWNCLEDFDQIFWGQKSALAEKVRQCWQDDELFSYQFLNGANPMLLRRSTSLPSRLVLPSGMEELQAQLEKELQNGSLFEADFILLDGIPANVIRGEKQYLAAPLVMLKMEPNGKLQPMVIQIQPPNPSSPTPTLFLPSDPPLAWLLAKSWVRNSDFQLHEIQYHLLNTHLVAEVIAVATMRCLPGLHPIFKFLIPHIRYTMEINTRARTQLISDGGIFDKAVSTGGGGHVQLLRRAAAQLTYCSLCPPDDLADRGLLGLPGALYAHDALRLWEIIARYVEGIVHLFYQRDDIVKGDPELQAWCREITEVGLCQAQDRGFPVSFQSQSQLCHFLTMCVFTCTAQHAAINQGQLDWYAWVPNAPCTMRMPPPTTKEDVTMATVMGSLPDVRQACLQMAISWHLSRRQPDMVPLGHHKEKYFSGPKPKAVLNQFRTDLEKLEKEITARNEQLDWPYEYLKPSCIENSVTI
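Purified human 12hLO (150 nM final) in 25 mM Hepes, 0.01% Triton X-100, pH 7.0 was preincubated 15 min at room temperature with compound. Then 40 uM arachidonic acid was added, 30 min. Hydroperoxide was read by Fe-XO absorbance ratio 573/405 nm.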
HT1080NT lethal: kills 2HG-producing HT-1080-NT fibrosarcoma cells | HT-1080-NT fibrosarcoma viability, CellTiter-Glo ATP luminescence, 48 h | Potency, µM (series often up to 46.1 µM), inactives show top-dose activity, negative = less viability, most hits filed as cytotoxic | 1.6% of 360,000 active | AID 686970;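 also: NT is the 2HG producing partner of a matched IDH1 knockdown line; potency is read from the fitted curve at half-maximal effect; 0% = DMSO-treated cells and -100% = media-only wells without cells; nearly all actives have a fitted effect of over 55% in size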
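Viability of the 2HG-overproducing fibrosarcoma line after 48 hours of compound exposure at 37 degrees C was determined by luminescence with CellTiter-Glo, and concentration-effect curves were then fitted and categorized.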
TDP1 cell noCPT: qHTS for Inhibitors of human tyrosyl-DNA phosphodiesterase 1 (TDP1): qHTS in cells in absence of CPT | 15% of 420,000 active | DT40 Tdp1-/- hTDP1 cells, no CPT, ATP luminescence, 48 h | Potency, µM (highest dose often 46.2 µM), inactives show at the highest dose activity change, negative = growth inhibition, usual class: inhibitors; also: potency is read from the fitted curve at half-maximal effect; nearly all actives have a fitted effect of over 55% in size
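Compound effects on proliferation are scored in DT40 Tdp1-/-;hTDP1 cells in the absence of CPT. ATP levels (CellTiter-Glo luminescence) are recorded after a ≥48 hr, 37 °C incubation.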
* marks the source's active call; other numbers are inactive results; ? = inconclusive; . = no result shown; ! = not active in a repeat; [ ] = dose if it differs, or a comment. Unless noted, calls follow the shape of the dose curve; as a rule, active = well fitted curve in the direction sought with a large enough effect; inconclusive = small, poorly fitted or top-dose-only effect, or another doubt; inactive = no such curve, though single readings can be large; an effect the other way counts as inactive or inconclusive. Unless noted, % is scaled to controls: 0 for no effect and ±100 for the full control effect.

SMILES	IL-1B inflam inh	HT1080 IDH1KD tx	TDP1 cell CPT	12-LOX inh	HT1080NT lethal	TDP1 cell noCPT
COc1ccc(CNC(=O)c2ccc(CS(=O)(=O)c3ccc(Br)cc3)o2)cc1	-21.8	4.9%	23.1µM*	?	-0.1%	23.1µM*!
Cc1ccc(C)c(NC(=S)N(Cc2ccc(Cl)cc2)Cc2ccc(C(=O)O)cc2)c1	-5.5	-3.3%	-26.5%	44.7µM*	0.0%	-1.8%
CCOC(=O)c1cccc(NC(=O)/C=C/c2ccc3c(c2)OCO3)c1	-89.5*	?	?	19.4%	?	18.4µM*
O=C1Nc2ccccc2-c2nnnn2C1N1CCC(Cc2ccccc2)CC1 (stereo not drawn)	11.7	?	?	-7.2%	-21.9%	18.4µM*
CCOC(=O)c1cc(C(=O)OCC)c2cccc(C)n2c1=O	-4.3	2.4%	7.31µM*	0.0%	12.2%	13µM*
COc1ccc(NC(=O)Nc2ccc(F)c(Cl)c2)cc1	-0.5	-7.0%	?	-7.9%	0.6%	16.4µM*
CCC(C)NC(=O)c1cc(-c2cccs2)nc2ccccc12 (stereo not drawn)	17.4	-1.1%	26.8%	?	2.2%	?
CCOc1ccccc1NC(=O)Cn1c(N2CCCCC2)nc(C)c(C)c1=O	.	.	.	18.7%	.	.
O=C(NCc1ccncc1)c1cc(S(=O)(=O)C2CCS(=O)(=O)C2)ccc1F (stereo not drawn)	.	.	.	-1.3%	.	.
CSc1nc(NCC(C)C)c2c3c(sc2n1)CN(C)CC3	3.4	?	20.6µM*	-6.7%	-30.4%	?
Cc1ccc(S(=O)(=O)N2c3ccccc3-c3c(ssc3=S)C2(C)C)cc1	-5.5	?	?	?	-3.4%	?
COc1cc(C(=O)C(=O)N2CCN(c3ccc(C)cc3)CC2)cc2ccccc12	-2.6	?	14.6µM*	?	5.7%	14.6µM*
COc1ccc(C2c3c(n(C)c4ccccc34)C(=O)N2CC(=O)Nc2ccccc2F)cc1 (stereo not drawn)	.	.	16.4µM*	-14.9%	.	?
O=C(/C=C/c1cccnc1)c1cc2ccc1CCc1ccc(cc1)CC2	.	.	.	21.5%	.	.
CCOC(=O)c1sc(N/N=C/c2ccccc2)nc1C	-5.0	-18.8%	?	?	?	?
COCC(=O)N1CCCC(c2nn(-c3ccc(OC)cc3)c(=O)[nH]2)C1 (stereo not drawn)	.	.	.	37.5%[176 µM]	.	.
COC[C@@H]1CCCN1CCC(=O)Nc1ccc(C(=O)OC)cc1	.	.	.	46.1%	.	.
Cc1ccc(N(C(=O)Cn2nnc(-c3cccs3)n2)C(C(=O)NC2CCCC2)c2ccncc2)cc1 (stereo not drawn)	19.3	-0.1%	23.1µM*	0.0%	10.7%	20.6µM*
COc1ccc(C)cc1Cn1c(S(C)(=O)=O)nc2ccccc21	15.6	-30.3%	16.4µM*	?	?	20.6µM*
Cc1nn(-c2ccccc2)c(C)c1/C=N/NC(=O)c1cc(-c2cccc3ccccc23)n[nH]1	-15.1	?	?	-4.8%	?	16.4µM*
O=C(Nc1ccccc1)[C@@H]1CC=C[C@@H]2CCN(Cc3ccccc3)C(=O)[C@@H]21	-6.9	14.6%	?	-1.2%	0.1%	22.4µM*!
CC(C)c1ccc(NC(=O)N2CCC(c3nc4ccccc4o3)CC2)cc1	-15.8	4.8%	20.6µM*	24.3%	-12.6%	18.4µM*
O=C(NCc1ccccc1)c1c(Cl)nc(Cl)c(Cl)c1Cl	-107.4*	7.31µM*	?	0.0%	10.3µM*	18.4µM*
CCOC(=O)c1cccc(NC(=O)c2ccc3c(c2)OCO3)c1	-84.7*	-11.9%	14.6µM*	1.8%	0.7%	11.6µM*
COc1cccc(CCc2ccccc2C(=O)N2CC[C@](C)(O)[C@H](C)C2)c1	.	.	.	16.5%	.	.
SMILES	IL-1B inflam inh	HT1080 IDH1KD tx	TDP1 cell CPT	12-LOX inh	HT1080NT lethal	TDP1 cell noCPT
CC(C)CC(=O)NCC(=O)N1CCCCCCNC(=O)CC1c1ccccc1 (stereo not drawn)	.	.	.	41.3%	.	.
O=C(NCCC1=CCCCC1)C1CCC(CNc2nc(=S)[nH]c3ccccc23)CC1 (stereo not drawn)	-26.7	-8.5%	?	-2.5%	-1.7%	16.4µM*
O=C(NC(c1ccc(-c2ccccc2)cc1)c1cnccn1)C1CCN(Cc2cccc(C(F)(F)F)c2)CC1 (stereo not drawn)	-63.1*	?	25.9µM*	.	-91.5%	18.4µM*
CC1(C(=O)NCc2ccc(F)cc2)Oc2ccccc2NC1=O (stereo not drawn)	-2.7	-11.0%	5.4%	-14.4%	-4.9%	-8.2%
CS(=O)(=O)N1CCCCC1C(=O)NC1CCCC1 (stereo not drawn)	.	.	.	31.8%	.	.
CCOC(=O)[C@H]1[C@H]2COc3ccccc3[C@@H]2N2C(=O)c3ccc(Cl)cc3NC(=O)[C@@]12C	-67.5*	-6.0%	?	-21.6%	?	?
CNc1snc(C)c1C(=O)N(C)CCOc1ccccc1	.	.	.	-4.6%	.	.
CC1(c2ccccc2)NC(=O)N(Cc2ncc(-c3ccccc3)o2)C1=O (stereo not drawn)	.	.	.	18.3%	.	.
O=C(O)CNC(=O)CNC(=O)CCn1c(-c2ccccc2)cc2ccccc21	.	.	.	-9.2%	.	.
O=C(c1ccncc1)N1CCC2(CC1)CCN(c1ncccn1)CC2	.	.	-7.6%	1.1%[57.4 µM]	.	-28.0%
O=C1Nc2ccccc2O[C@H]2C[C@@H]1N(Cc1ccccc1)C2	.	.	.	3.0%[176 µM]	.	.
COc1cccc(CC2(CO)CCCN(Cc3ccc(-c4ccco4)cc3)C2)c1 (stereo not drawn)	7.0	?	23.1µM*	-21.7%	?	20.6µM*
O=C(NC1CCCC1)c1cc2nc(-c3ccco3)cc(C(F)(F)F)n2n1	-4.3	0.2%	?	-17.8%	3.8%	?
CCCNC(=O)C[C@@H]1CCN(S(=O)(=O)c2c(C)noc2C)C[C@@H]1CC	.	.	.	57.2%[176 µM]	.	.
Fc1ccc(-n2[nH]nnc2=S)cc1N1CCCC1	19.3	?	-18.0%	8.91µM*	-1.9%	-0.6%
CCn1cc(C(=O)N2CCC(CNC(C)=O)CC2)c2ccccc21	.	.	.	-17.2%	.	.
CCOc1ccc(C(=O)Nc2ccc(N3CCN(C)CC3)cc2)cc1	-4.7	12.0%	4.0%	?	12.2%	-4.6%
COc1cc(OC)cc(-c2nc(-c3ccccc3OC)no2)c1	-18.5	-0.4%	?	-3.6%	13.8%	?
N#Cc1ccc(S(=O)(=O)N2CCCCC2c2cc(C(=O)NCc3cccnc3)no2)cc1 (stereo not drawn)	-1.9	3.3%	?	22.4%	3.0%	?
COc1ccc(C)cc1CN(C)C(=O)Cn1c(=O)c2c(ncn2C)n(C)c1=O	.	.	.	2.2%	.	.
COCCNC(=O)c1cc(-c2cccs2)on1	20.1	-28.3%	?	4.0%	-9.8%	23.1µM*
Cc1ccc2c(c1)nc1n2[C@@H](CNC(=O)c2ccc(C#N)cc2)COC1	.	.	.	16.3%[176 µM]	.	.
